Compounds without any hit were thinned out: in the full panel of roughly 83,000, 20% have a hit.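 Plates (96-well) were seeded with cells, treated with compound at one concentration, and incubated for 48 hours before percent growth was determined.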 Active and inactive are the calls of the source. How the source made its calls: active means growth percent below 10; inactive means the rest.

The record followed here is PubChem BioAssay (NCI).

This assay deals with SR leukemia. The assay can be described thus: NCI-60 one-dose screen, 48 h (100 = growth as untreated, 0 = no growth, -100 = all killed). The following applies: 10 µM unless noted.
As for `CCSc1nnc(Nc2ccc(C(C)C)cc2)s1`, the growth is 69.4% (inactive).
The result for `O=C(Cc1c(F)cccc1Cl)Nc1ccc(S(=O)(=O)Nc2ncccn2)cc1` reads 52% (inactive); that for `CC1(C)OC2COC3(C(=O)O)OC(C)(C)OC3C2O1` (stereo not given), 121% (inactive); that for `COc1cc(-n2nc(C(=O)Nc3ccc(C(=O)O)cc3)nc2-c2ccccc2)cc(OC)c1OC`, 118% (inactive).
`CN1CCN(CCCOc2ccc3nc(Nc4ccc(C(F)(F)F)c(Cl)c4)ccc3c2)CC1`: the growth was -6.45% (active).
In the case of `COc1ccc(S(=O)(=O)NCCNc2nccc(-c3c(-c4ccccc4)nc4sccn34)n2)cc1` it was 12.8% (inactive); in that of `O=c1[nH]c(-c2cn(-c3ccc(Cl)cc3)nn2)nc2ccccc12`, 80.4% (inactive).
On to `COc1ccc(S(=O)(=O)Nc2cc(/C=C\c3cc(OC)c(OC)c(OC)c3)cc(OC)c2OC)cc1OC`, for which the growth was 20% (inactive).
On to `COc1ccc(-c2nc3sccn3c2-c2ccnc(NCCNS(=O)(=O)c3ccc(C(F)(F)F)cc3)n2)cc1`, for which the growth is 11.6% (inactive).
The result for `CCN(CC)CCSc1c2ccc(Cl)cc2nc2ccc(OC)cc12` reads 12.1% (inactive); that for `COc1ncc(-c2ccc3ncnc(Nc4cccc(Cl)c4)c3c2)cc1NS(=O)(=O)CCN1CCOCC1`, 9.25% (active).
As for `O=c1[nH]c(CN2CCN(c3ccccc3F)CC2)nc2sc3c(c12)CCC3`, the growth is 94.8% (inactive).
As for `O=C(Nc1cccc(Cl)c1)c1cc([N+](=O)[O-])ccc1O`, the growth was 57% (inactive).
As for `Cc1cc(N/C=c2\sc3ncnn3c2=O)no1`, the growth is 74.8% (inactive).
`c1ccc2c(c1)Oc1ccccc1C2C1c2ccccc2Oc2ccccc21`: the growth was 86.3% (inactive).
